Sampled rows, rich in hits. Any-hit rate of the full collection: about 21%.
SARS PLpro yeast = inhibitors of SARS-CoV papain-like protease in yeast; 330,000 tested, 0.19% active; Potency, µM (doses to about 32.9 µM), for inactives: top-dose activity, positive = growth rescue, hits mostly activators; S. cerevisiae expressing SARS-CoV PLpro, growth rescue; further: potency means the concentration at half of the fitted maximal effect; 0% is about no effect; nearly all actives have a fitted effect of over 55% in size
NS1 inh = blocks influenza NS1 protein function | 270,000 tested, 0.4% active | Potency, µM (series often up to 46.1 µM), without a hit: top-dose activity, positive = more growth; further: potency means the concentration at half of the fitted maximal effect; actives are rising curves; nearly all actives have a fitted effect of over 50% in size
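Growth recovery, yeast-based: influenza A NS1 expressed in S. cerevisiae causes slow growth, and suppressors are detected by OD600. The parent strain without NS1 is used as positive control.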
Pf growth 48h = inhibits P. falciparum growth in the first generation, 48 h. AID 504832. Potency, µM (series often up to 28.7 µM), inactives show top-dose activity change, negative = inhibition, actives largely listed as inhibitors. 310,000 tested, 5.9% active. P. falciparum luciferase growth in erythrocytes, 48 h; active means well fitted inhibition curve with a large enough effect; inconclusive means small, poorly fitted or top-dose-only effect, or another doubt; inactive means no such curve, though single readings can be large or run the other way; further: potency means the concentration at half of the fitted maximal effect; on the % scale 0 is the no-effect control and ±100 the full control effect
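Firefly luciferase activity from engineered P. falciparum reports growth; inhibitors lower the luminescent signal. Cultures contained 2% hematocrit erythrocytes at 0.1% final parasitemia.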
Pf growth 96h = inhibits malaria parasite growth, 96 h | P. falciparum luciferase reporter growth, 96 h | Potency, µM (doses to about 28.7 µM), inactives show at the top dose activity change, negative = inhibition, most hits filed as inhibitors | 320,000 tested, 6.9% active; active means well fitted inhibition curve with a large enough effect; inconclusive means small, poorly fitted or top-dose-only effect, or another doubt; inactive means no such curve, though single readings can be large or run the other way; further: potency means the concentration at half of the fitted maximal effect; on the % scale 0 is the no-effect control and ±100 the full control effect
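Compounds incubated with erythrocytes infected by luciferase-expressing P. falciparum (2% hematocrit, 0.05% parasitemia final) for 96 hours, 37 C in 5% CO2. Growth inhibition scored as decreased luciferase luminescence.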
Cycloheximide cs = counter-screen hit for Shiga toxin inhibitors, cycloheximide; cell reporter, cycloheximide protein synthesis inhibition counterscreen; max response, %; 300,000 tested, 12% active; in the data active means max response mostly above about 13%, no sharp cut-off; inactive means mostly below about 14%; further: read at 38.3 µM for the half of the compounds with a filed dose; 0% is about no effect
Shiga toxin inh = inhibitors of Shiga toxin in Vero cells | inhibition, % at 38.7 µM | 290,000 tested, 9.2% active | Vero cells, Shiga toxin protein synthesis inhibition reporter | AID 2315; in the data active means inhibition mostly above about 28%, no sharp cut-off; inactive means mostly below about 43%; further: 0% is about no effect
* marks the source's active call; other numbers are inactive results; ? = inconclusive; . = no result given; [ ] = another dose, or the depositor's remark. Unless noted, the call rests on the fitted dose curve.

SMILES | SARS PLpro yeast | NS1 inh | Pf growth 48h | Pf growth 96h | Cycloheximide cs | Shiga toxin inh
CC(C)CCn1c(NCCc2ccccc2)nc2c1c(=O)n(C)c(=O)n2C | 1.3% | 4.6% | ? | ? | -6.6 | 3.5
CC(=O)N1N=C(c2ccc(Cl)cc2)CC1c1ccco1 (stereo not drawn) | -0.7% | -1.6% | 14.7% | -5.2% | 7.1 | -7.3
Cc1cc(C2=NNC(=NC3CC3)SC2)c(C)n1-c1c(C)n(C)n(-c2ccccc2)c1=O | -1.5% | ? | -1.8% | 0.8% | 1.3 | -9.3
CCC(=O)Nc1cccc(NC(=S)NC(=O)c2ccccc2Cl)c1 | -0.7% | -0.2% | 78.1% | ? | 25.2* | 36.7
COc1ccccc1C1CC(c2ccco2)=NN1c1ccccc1 (stereo not drawn) | -32.8% | 11.3% | ? | -3.7% | -3.2 | -11.7
O=C(Nc1cccc(C(=O)N2CCCCC2)c1)c1ccc(Cl)cc1 | -6.9% | -0.9% | -2.5% | 2.08µM* | 29.3* | 15.7
c1ccc(-[n+]2nc(Nc3cccc4ccccc34)sc2-c2c3ccccc3cc3ccccc23)cc1 | 0.8% | . | 1.04µM* | 0.828µM* | . | .
O=C(NCCCN1CCCC1=O)c1ccc2c(c1)NC(=O)c1ccccc1S2 | 2.6% | 5.0% | . | -13.4% | -7.4 | -8.6
O=C(COC(=O)CSc1ccc(F)cc1)NNC(=O)c1ccc([N+](=O)[O-])cc1 | 2.3% | . | 3.0% | 28.1% | . | .
COc1ccc(N2CCN(c3nc4ccc(C)cn4c(=O)c3C=O)CC2)cc1 | 0.1% | 4.3% | ? | -0.3% | 3.0 | 32.7
Cc1cccc(C)c1NC(=O)CNC(=O)Cc1ccccc1[N+](=O)[O-] | -5.8% | 4.2% | 16.8% | -4.7% | -1.6 | -9.5
CCCCNC(=O)c1cc([N+](=O)[O-])[nH]n1 | 6.7% | 18.1% | 0.6% | 98.2% | 3.7 | -11.6
O=C(O)c1ccc(CSc2ccccn2)cc1 | -0.6% | 1.4% | 1.5% | 12.0% | 0.4 | -3.8
CNCc1ccccc1OCC(=O)Nc1ccccc1 | 10.3% | 5.8% | . | 84.9% | 35.4* | 74.0*
O=[N+]([O-])c1ccc(/C=C/c2nc3ccc([N+](=O)[O-])cc3[nH]2)cc1 | 20.6% | 16.1% | 4.15µM* | -16.7% | 33.2* | 91.3*
Cc1oc2c(Cl)c(Cl)c(O)c(CN(C)C)c2c1C(=O)c1ccc(Cl)cc1 | -12.7% | 29.7% | ? | 103.3% | -2.2 | -7.1
Cc1ccc2oc(-c3ccco3)nc2c1 | -5.1% | -3.7% | 236.7% | 0.0% | 42.3* | 101.0*
CC(C)(C)c1cnnn1-c1ccc(NC(=O)c2ccc(Br)o2)cc1 | 13.9% | -29.1% | 10.4µM* | 261.5% | -1.9 | -24.7
Cc1cc(C)cc(Oc2nc(-c3ccccc3)cc(C)c2S(C)(=O)=O)c1 | 8.4% | ? | . | ? | 1.3 | -16.9
CC12CCC(=O)N1C(C(=O)N1CCN(S(=O)(=O)c3cccc(C(F)(F)F)c3)CC1)CS2 (stereo not drawn) | -7.6% | . | 0.0% | 4.6% | . | .
Cc1cc(C)nc(N2CCCC(C(=O)NCc3cccs3)C2)n1 (stereo not drawn) | -1.2% | -6.6% | 5.0% | ? | -5.0 | 24.1
COCCN(Cc1ccco1)C(=O)Cn1ncc2c(=O)oc3ccccc3c21 | 7.0% | 3.9% | 6.8% | 0.5% | -0.8 | 13.9
Cc1cccc(OCCn2cc(/C=N/NC(=O)c3ccncc3)c3ccccc32)c1 | ? | 30.8% | 28.0% | 4.1% | 11.0* | 28.3*
COc1ccc(C)cc1NC(=O)CCNS(=O)(=O)c1cccc2nonc12 | -8.5% | -4.8% | 0.0% | 21.1% | 2.8 | -18.6
CCn1c(NCc2c[nH]c3ccccc23)nc2ccccc21 | . | 13.9% | . | . | . | .
SMILES | SARS PLpro yeast | NS1 inh | Pf growth 48h | Pf growth 96h | Cycloheximide cs | Shiga toxin inh
O=C(CN1CCN(S(=O)(=O)c2ccc(Cl)cc2)CC1)NCC1(N2CCOCC2)CCCCC1 | -3.4% | . | ? | ? | . | .
O=C(O)CN1C(=O)/C(=C/c2ccc(SCc3ccccc3)o2)SC1=S | 4.0% | . | 35.8% | 1.7% | -0.7 | -4.5
CCCC(=O)Nc1nc2ccc(S(N)(=O)=O)cc2s1 | -6.8% | -4.3% | 11.4% | -9.6% | 13.4 | 14.4
CC(C)(Cc1ccc(O)cc1)NC(=O)SCc1ccccc1 | . | -38.5% | 220.8% | 31.1% | 8.7 | 11.6
N#Cc1cccc(CN2CCC(=O)N([C@H](CO)Cc3ccccc3)CC2)c1 | 7.8% | 3.1% | -1.1% | 32.2% | -1.4 | 0.3
CC(C(=O)O)N(C(=O)c1ccccc1)c1ccc(F)cc1 (stereo not drawn) | 0.9% | -1.3% | 8.5% | 30.5% | -1.7 | 27.1
Cc1nc(N2N=C(c3ccc(Cl)cc3)CC2c2ccco2)sc1C(=O)N(C)C (stereo not drawn) | 1.7% | . | ? | ? | 26.9* | 30.2
Cc1cccc(NC(=O)c2ccc(F)c(S(=O)(=O)N3CCC4(CC3)OCCO4)c2)c1 | 0.4% | -29.6% | ? | -7.5% | 33.8* | 27.6
Cn1c(=O)c(-c2ccccc2N)nc2ccccc21 | -6.4% | 7.7% | 30.5% | -25.9% | 13.6 | 36.6*
CC(=O)N1/C(=C/c2ccc(N(C)C)cc2)C(=O)c2ccccc21 | -32.2% | . | -17.8% | ? | 21.6* | 21.8
COc1ccc(N2Cc3ccccc3/C2=N\C(=O)Nc2ccccc2)cc1 | 5.5% | . | 7.8% | 9.2% | 22.7* | 57.2
CCc1cc2c(SCC(=O)O)ncnc2s1 | 1.6% | 8.5% | 3.7% | 7.7% | 5.3 | -16.6
C[C@@H]1CC=C[C@H]2[C@H]1C(=O)N(Cc1ccccc1)[C@H]2c1ccc(/C=C/c2ccccc2)cc1F | -6.4% | 20.8% | 10.4µM* | ? | -3.3 | -4.4
COc1cc(NC(=O)c2ccc3c(c2)OCCO3)ccc1NC(=O)c1cccs1 | -0.6% | 3.0% | 25.2% | -22.5% | 21.8* | 72.7
CCC1CC=CC2C1C(=O)N(Cc1ccccc1)C2c1ccc(OC)c(Cl)c1 (stereo not drawn) | . | . | . | . | 5.9 | -1.8
O=C(NC(=S)Nc1ccc2c(c1)OCCO2)c1ccccc1F | -0.3% | -0.6% | ? | ? | 40.9* | 144.9*
Cc1ccc(SCC(Cc2ccccc2)N2CCN(CC(C)C)CCC2=O)cc1 (stereo not drawn) | . | . | . | . | 27.8 | 50.1*
CC1=NN(c2ccc([N+](=O)[O-])cc2)C(=O)/C1=C\N(C)C | -82.1% | 1.2% | 20.7% | 7.38µM* | 22.0* | 17.9
Cc1cc(C(=O)NCCc2ccc(S(N)(=O)=O)cc2)no1 | 3.6% | . | -10.0% | -26.2% | -8.4 | -17.9
O=C(NCCc1csc(-c2ccccc2)n1)c1ccco1 | -4.1% | -41.5% | ? | 21.0% | 13.4 | 40.8
